The list is not random: actives were taken first. Their share in the collection is about 2.6%.
CRFR2-BP antag: CRF-BP/CRF-R2 complex antagonism; HEK293 CRF-R2/CRF-BP, CRF-induced calcium fluorescence; inhibition, % at 11.8 µM; 0.59% of 350,000 active; AID 588475;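 active = inhibition of the ligand-induced calcium signal above about 50% at the single tested concentration, limit read from the data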
MLLE-PAM2 inh: inhibitors of microRNA-mediated deadenylation, human PABP1 MLLE binding; 0.36% of 360,000 active; AID 588489; P11940; GST-MLLE / FITC-PAM2 fluorescence polarization; inhibition, % at 20 µM; in the data active = inhibition above about 35%, passing the limit was not always enough
PHOSPHO1 inh: PHOSPHO1 (human) inhibition; Q8TCT1; 1.1% of 290,000 active; recombinant PHOSPHO1, absorbance phosphatase assay; inhibition, % at 13.3 µM; in the data active = inhibition above about 60%
eIF4H inh: inhibitors of RNA binding by human eIF4H; Q15056; eIF4H fluorescence polarization binding assay; inhibition, % at 35 µM; 0.94% of 290,000 active; AID 2012;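 also: calls also rest on retests at 20 µM and on dose response follow-up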
PABP FP inh: PABP-poly(A) binding inhibition; P11940; PABP-poly(A) RNA binding, fluorescence polarization; inhibition, % at 35 µM; 1% of 290,000 active; AID 2014;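 also: calls also rest on retests at 20 µM and on dose response follow-up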
Each line names hits and unclear results; the compound was inactive in the other large screens. Unless noted, no rule for the calls is given here.

COC(=O)c1cc(C(=O)OC)cc(N2C(=O)CC(Sc3nc(C)cc(C)n3)C2=O)c1 (stereo not drawn)	none
NC(Cc1c[nH]c2ccccc12)C(=O)NCc1ccccc1 (stereo not drawn)	none
CC(C)c1ccc(C2(C)NC(=O)N(CC(=O)NCC3COc4ccccc4O3)C2=O)cc1 (stereo not drawn)	none (no result: PHOSPHO1 inh, eIF4H inh, PABP FP inh)
CC(C)CC(C(=O)Nc1oc(-c2ccco2)c(-c2ccco2)c1C#N)N1C(=O)c2ccccc2C1=O (stereo not drawn)	eIF4H inh 82, PABP FP inh 78
Cc1nn(Cc2ccc(Cl)cc2)c(C)c1NC(=O)c1ccc([N+](=O)[O-])cc1	CRFR2-BP antag 56
O=C(Cn1nc(-c2ccccc2)ccc1=O)N1CCOCC1	none (no result: PHOSPHO1 inh, eIF4H inh, PABP FP inh)
COC(=O)c1ccc(N2C(=O)CC(Sc3n[nH]c(C)n3)C2=O)cc1 (stereo not drawn)	PHOSPHO1 inh 85
CCCc1nc2oc3c(NCCCN(C)C)ncnc3c2c2c1CCCC2	PHOSPHO1 inh 60.8
CC(=O)c1sc(NC(=O)CCS(=O)(=O)c2ccc(Cl)cc2)nc1C	CRFR2-BP antag 61.8 (no result: PHOSPHO1 inh, eIF4H inh, PABP FP inh)
CC1(C)Cc2c(sc3ncn(N)c(=N)c23)CO1	none
Cc1ccc(-c2[nH]nc3c2C(C)C(C#N)=C(N)O3)cc1 (stereo not drawn)	eIF4H inh 9.9
CCOC(=O)C1CN(S(=O)(=O)c2ccccc2)C1	none
C=CCSc1nc(-c2ccc(OC)cc2)c(C#N)c(=O)n1CC=C	PHOSPHO1 inh 60
CCn1ccnc1CN1CCCC(CO)(Cc2cccc(OC)c2)C1 (stereo not drawn)	none
COc1ccc(-c2ccc(CN3C(C(C)C)C(=O)N(Cc4cn(CCC5OCCO5)nn4)CCS3(=O)=O)cc2)cc1 (stereo not drawn)	none (no result: PHOSPHO1 inh, eIF4H inh, PABP FP inh)
O=C(Nc1ccc(OC(F)(F)F)cc1)N1CCc2nc(NCc3cccc(Oc4ccccc4)c3)ncc2C1	none (no result: CRFR2-BP antag, PHOSPHO1 inh, eIF4H inh, PABP FP inh)
Cn1c(COc2ccccc2)nnc1SCC(=O)Nc1ccc2c(c1)OCO2	PHOSPHO1 inh 61
C[C@H](O)[C@H](O)[C@H]1CNc2nc(N)[nH]c(=O)c2N1	MLLE-PAM2 inh 89 (no result: PHOSPHO1 inh, eIF4H inh, PABP FP inh)
CCOC(=O)CN1NC2(CCCC(C)C2)NC1=S (stereo not drawn)	PHOSPHO1 inh 90.9
Cc1ccc(S(=O)(=O)NNc2nc3ccccc3nc2C(F)(F)F)cc1	PHOSPHO1 inh 92
COc1cccc(C(NC(C)=O)c2nc(-c3cccc(C(C)C)c3)cs2)c1 (stereo not drawn)	none (no result: CRFR2-BP antag, PHOSPHO1 inh, eIF4H inh, PABP FP inh)
Nc1nc(N(Cc2ccccc2)Cc2ccccc2)nc(C(F)(F)F)n1	none (no result: PHOSPHO1 inh, eIF4H inh, PABP FP inh)
O=C(O)CN1C(=O)/C(=C\c2cc(Br)ccc2OCc2ccc([N+](=O)[O-])cc2)SC1=S	eIF4H inh 68, PABP FP inh 38 (no result: PHOSPHO1 inh)
CC(Cc1ccccc1)NC(=S)CN1CCCC1=S (stereo not drawn)	eIF4H inh 53.0
COc1c(Cl)cnn(-c2ccccc2)c1=O	none
CC1(C)Cc2ccccc2-c2c1c(=O)n(Cc1ccccc1)c1nnnn21	CRFR2-BP antag 61
Cc1ccc(NS(=O)(=O)c2cc3c4c(cccc4c2)C(=O)NC3=O)cc1C	PABP FP inh 39
O=C(NNc1ncnc2c1cnn2-c1ccc(F)cc1)c1ccco1	CRFR2-BP antag 68.0
CC1(C(=O)NS(=O)(=O)c2ccc(C#N)cc2)CCN1C(=O)Cc1ccc(-c2ccccc2)cc1 (stereo not drawn)	none (no result: CRFR2-BP antag, PHOSPHO1 inh, eIF4H inh, PABP FP inh)
CCCCNS(=O)(=O)c1ccc(OCC(=O)OC)cc1	none
O=C(COc1cc(Cl)ccc1Cl)Nc1ccc2c(c1)CCC2	eIF4H inh 64, PABP FP inh 6.4
O=C(CN1CCN(S(=O)(=O)c2ccc(F)cc2)CC1)NC1CCCC1	PHOSPHO1 inh 61
COCc1cc(=O)n2[nH]c(-c3ccsc3-n3c(C)ccc3C)cc2n1	eIF4H inh 80, PABP FP inh 66
COc1ccc(OC)c(NC(=O)Nc2nnc([C@H]3C[C@H](O)[C@@H](CO)O3)s2)c1	none (no result: CRFR2-BP antag, PHOSPHO1 inh, eIF4H inh, PABP FP inh)
CCOc1ccc(-c2nnc3ccc(SCc4ccc(C(=O)OC)o4)nn23)cc1	PHOSPHO1 inh 95
C=CC[n+]1c(/C=C/c2ccc(OC(C)=O)c(OC)c2)ccc2ccccc21	none
O=c1cc(CN2CCN(Cc3ccccc3)CC2)c2cc(O)ccc2o1	CRFR2-BP antag 85
Cc1c2ccccc2nc2c(F)c(NC(C)C)c(F)c(F)c12	eIF4H inh 82, PABP FP inh active
CC(=O)c1c(C)[nH]c(C(=O)CSc2nnc(-c3ccccc3)o2)c1C	none
COCCCn1c(=NC(=O)c2ccncc2)c(C#N)cc2c(=O)n3cccc(C)c3nc21	eIF4H inh inconclusive, PABP FP inh inconclusive
CCOC(=O)C1(C)CCCN1C(=O)c1ccc(OC)cc1 (stereo not drawn)	none (no result: CRFR2-BP antag, PHOSPHO1 inh, eIF4H inh, PABP FP inh)
Cc1ccc(-n2cccc2C(=S)N=P(N(C)C)(N(C)C)N(C)C)cc1	PHOSPHO1 inh 67
